Rows were chosen to be rich in hits. Some 8.5% of all compounds tested hit in one or more screens of this group.
GoLoco inh red: inhibitors of human Gai1-RGS12 GoLoco interaction (red fluorophore); Gai1:RGS12 GoLoco peptide FP, rhodamine, 10 min; 0.44% of 230,000 active; Potency, µM (highest dose often 61.6 µM), hits mostly inhibitors; active = well fitted inhibition curve with a large enough effect, not every such curve was filed as active; inactive = no such curve, though single readings can be large or run the other way; also: nearly all actives have a fitted effect of over 30% in size
KDM4E inh: JMJD2E (human) inhibition | B2RXH2 | JMJD2E catalytic domain, FDH-coupled NADH fluorescence (FDH is formaldehyde dehydrogenase) | Potency, µM (series often up to 57.1 µM), most hits filed as inhibitors | 1.6% of 230,000 active | AID 2147; also: nearly all actives have a fitted effect of over 50% in size
Target sequence (B2RXH2 1-337 limits assumed): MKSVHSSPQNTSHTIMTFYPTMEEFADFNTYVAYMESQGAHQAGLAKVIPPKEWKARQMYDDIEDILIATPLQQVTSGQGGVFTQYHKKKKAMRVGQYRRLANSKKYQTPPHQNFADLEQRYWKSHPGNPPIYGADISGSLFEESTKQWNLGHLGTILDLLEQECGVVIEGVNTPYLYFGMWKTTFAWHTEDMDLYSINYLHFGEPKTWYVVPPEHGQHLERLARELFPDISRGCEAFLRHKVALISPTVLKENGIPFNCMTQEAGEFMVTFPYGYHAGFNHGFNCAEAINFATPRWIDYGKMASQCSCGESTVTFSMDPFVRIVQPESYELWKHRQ
NPSR antagonist: antagonists of human neuropeptide S receptor cAMP signaling. Q6W5P4. CHO-NPSR cells, cAMP TR-FRET, antagonist mode. Potency, µM (highest dose often 38.3 µM), actives largely listed as inhibitors. 1% of 220,000 active. AID 1461; active = well fitted curve in the direction sought with a large enough effect; inconclusive = small, poorly fitted or top-dose-only effect, or another doubt; inactive = no such curve, though single readings can be large; an effect the other way counts as inactive or inconclusive; also: nearly all actives have a fitted effect of over 50% in size
Target sequence (Q6W5P4 whole entry, looked up): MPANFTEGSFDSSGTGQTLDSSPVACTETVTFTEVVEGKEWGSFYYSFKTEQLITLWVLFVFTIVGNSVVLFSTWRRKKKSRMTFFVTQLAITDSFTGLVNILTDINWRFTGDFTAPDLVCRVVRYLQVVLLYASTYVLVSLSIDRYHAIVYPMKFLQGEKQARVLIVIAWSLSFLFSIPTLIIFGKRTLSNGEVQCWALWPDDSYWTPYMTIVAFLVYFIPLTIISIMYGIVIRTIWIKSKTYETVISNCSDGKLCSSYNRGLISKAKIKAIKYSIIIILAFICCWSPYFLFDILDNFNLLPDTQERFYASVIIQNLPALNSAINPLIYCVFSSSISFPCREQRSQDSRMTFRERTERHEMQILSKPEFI
Sfp inh: blocks B. subtilis Sfp PPTase activity | Q9F4F7 | Biochemical Sfp PPTase activity, qHTS | Potency, µM, most hits filed as inhibitors | 3.5% of 310,000 active | AID 1490; active = well fitted curve in the direction sought with a large enough effect; inconclusive = small, poorly fitted or top-dose-only effect, or another doubt; inactive = no such curve, though single readings can be large; an effect the other way counts as inactive or inconclusive;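 also: the enzyme is Sfp with the accession as filed and its product quenches rhodamine fluorescence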
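Fluorescence-quenching assay: 15 nM Sfp-PPTase preincubated 15 min at room temperature with compound, then 5 uM rhodamine-CoA and 12.5 uM BHQ-2-labelled YbbR peptide added. Fluorescence (ex 525/em 598 nm) read at start and after 30 min; difference gives rate.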
Coupling enz: coupling enzyme interference in Giardia aldolase counter-screen | coupling enzyme system counterscreen, AmpLite Red fluorescence | activity change, negative = inhibition, % at 58.2 µM, hits read low | 0.67% of 290,000 active; in the data active = activity change below about -30%
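Counterscreen lacking aldolase: glyceraldehyde-3-phosphate coupling-enzyme reagent preincubated 10 min at RT with compound (at 57.5 uM final), then substrate/coupling system with AmpLite Red added; fluorescence read at 525/598 nm after 20 min RT.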
ALDH1A1 block: blocks purified human ALDH1A1 activity; Purified ALDH1A1, NADH fluorescence, propionaldehyde substrate; Potency, µM (doses to about 75.3 µM), actives largely listed as inhibitors; 7.3% of 220,000 active
Large screens that a line does not name were inactive. Unless noted, calls follow the shape of the dose curve; as a rule, active = well fitted inhibition curve with a large enough effect (not every such curve was filed as active); inconclusive = small, poorly fitted or top-dose-only effect, or another doubt; inactive = no such curve, though single readings can be large or run the other way.

O=C(O)C1=CC(=C(c2ccc(O)c(C(=O)O)c2)c2ccc(O)c(C(=O)O)c2)C=CC1=O	GoLoco inh red 2.8µM, KDM4E inh inconclusive, ALDH1A1 block inconclusive
COc1cc2ccccc2cc1C(=O)N(CCN(C)C)c1nc2ccc(C)cc2s1	Sfp inh 79µM (no result: GoLoco inh red, KDM4E inh, NPSR antagonist, ALDH1A1 block)
COc1cccc(-n2c(C)cc(/C=C3/C(=N)N4C(=NC3=O)SN=C4S(C)(=O)=O)c2C)c1	KDM4E inh inconclusive, ALDH1A1 block 31.6µM
Cc1ccc(Nc2nc(NCCO)c3ccccc3n2)cc1C	Sfp inh 79µM (no result: GoLoco inh red, KDM4E inh, NPSR antagonist, ALDH1A1 block)
CCOCCCNC(=O)/C(C#N)=C/c1cc(C)c(O)c(C)c1	ALDH1A1 block 10µM
Cc1cc(C#N)c(C)n1-c1cc(S(=O)(=O)N2CCOCC2)ccc1N1CCCC1	NPSR antagonist inconclusive, Sfp inh 40µM, ALDH1A1 block 4.5µM
O=C1NC(C(=O)O)=CC(c2ccc([N+](=O)[O-])cc2)N1 (stereo not given)	Sfp inh 8.9µM, ALDH1A1 block 14µM
O=C(CCc1ccccc1)NC(c1cccs1)c1cc(Cl)c2cccnc2c1O (stereo not given)	ALDH1A1 block inconclusive
CCCN(Cc1cc2ccc(C)cc2[nH]c1=O)C(=O)c1ccccn1	KDM4E inh inconclusive, Sfp inh inconclusive, Coupling enz -32, ALDH1A1 block inconclusive
COCCN1CC(C(=O)NCc2ncccc2C)CCC1=O (stereo not given)	none (no result: GoLoco inh red, KDM4E inh, NPSR antagonist, Coupling enz, ALDH1A1 block)
CCCCC(CC)C(=O)N1CCN(C(=O)c2ccco2)CC1 (stereo not given)	ALDH1A1 block 25.1µM
CCOC(=O)c1c(NC(=O)CC)sc(C(=O)NC2CCCC2)c1C	none (no result: GoLoco inh red, KDM4E inh, NPSR antagonist, ALDH1A1 block)
CC(C)c1ccc(/C=C2\SC(=O)N(CC(=O)NCCCn3ccnc3)C2=O)cc1	none (no result: GoLoco inh red, KDM4E inh, NPSR antagonist, ALDH1A1 block)
Cc1cc(NC(=O)CSCC(=O)N(c2ccc(F)cc2)C(C(=O)NC2CCCCC2)c2ccc(O)c(O)c2)no1 (stereo not given)	none
COc1ccc(C)cc1NC(=O)C(Sc1nnc(-c2cccs2)o1)c1ccccc1 (stereo not given)	none
COc1ccc(S(=O)(=O)N2CCCC2)cc1OC	none (no result: GoLoco inh red, KDM4E inh, NPSR antagonist, ALDH1A1 block)
COc1ccc(C(=O)CCC(C)(C)[N+](=O)[O-])cc1OC	ALDH1A1 block 8.91µM
COc1cccc2c1C(=O)c1c(O)c3c(c(O)c1C2=O)C[C@@](O)(C(=O)CO)C[C@@H]3OC1CC(N)C(O)C(C)O1 (stereo not given in full)	none (no result: KDM4E inh, NPSR antagonist, Coupling enz, ALDH1A1 block)
CNC(=O)c1cc2c(s1)CCCCCC2	ALDH1A1 block inconclusive
N=C(N)SCc1cn(-c2ccccc2)nc1-c1ccc(Br)cc1	NPSR antagonist inconclusive, Sfp inh 50µM
COCCCNC(=S)Nc1cccc2ncccc12	Coupling enz -33, ALDH1A1 block inconclusive
CCN(CC)c1ccc(NC(=O)COc2ccccc2C#N)cc1S(=O)(=O)Nc1ccc(OC)cc1	ALDH1A1 block 22.4µM
O=C(NC(=S)Nc1ccc(N2CCOCC2)cc1)c1ccc2c(c1)OCCO2	ALDH1A1 block 20µM
Cc1ccc2c(c1)N(CC(=O)NC1CCCC1)C(=O)c1cccnc1O2	none (no result: GoLoco inh red, KDM4E inh, NPSR antagonist, ALDH1A1 block)
CN(CCCN1CCCCC1)C(=O)c1cc(COc2ccc(F)cc2F)on1	none (no result: GoLoco inh red, KDM4E inh, NPSR antagonist, ALDH1A1 block)
CCN(CCNCC(O)COc1ccccc1C(C)C)c1cccc(C)c1 (stereo not given)	Sfp inh 44.7µM (no result: GoLoco inh red, KDM4E inh, NPSR antagonist, ALDH1A1 block)
NC(=S)c1c(Cl)cc(C(F)(F)F)cc1Cl	none
O=[N+]([O-])c1cc(/C=N\Nc2nccs2)ccc1O	KDM4E inh inconclusive, NPSR antagonist 2.51µM, Sfp inh 14.1µM, ALDH1A1 block inconclusive
CCSCCOC(=O)C1=C(C)NC(=O)NC1c1ccc2c(c1)OCO2 (stereo not given)	ALDH1A1 block 14µM
CCc1ccc(C2/C=C\CNC(c3ccccc3)C(=O)N2Cc2ccc(C)cc2)cc1 (stereo not given)	none (no result: GoLoco inh red, KDM4E inh, NPSR antagonist, ALDH1A1 block)
COc1cc(/C(C)=N\NC(N)=S)cc(OC)c1OC	none
CSc1nc2nc3c(cc2c(=O)n1-c1cccc(C)c1)COC(C)(C)C3	ALDH1A1 block 3.5µM
CCOC(=O)CNC(=O)CSc1nc(-c2cccc(C)c2)ns1	ALDH1A1 block 20µM
CC(C)[C@H](Nc1ccc(C(F)(F)F)cc1[N+](=O)[O-])C(=O)O	none (no result: ALDH1A1 block)
S=C(N/N=C/c1ccc2c(c1)OCO2)NC1CC2CCC1C2 (stereo not given)	NPSR antagonist inconclusive, ALDH1A1 block inconclusive
Cn1cc(-c2nnnn2-c2ccccc2)c(=O)c2ccccc21	ALDH1A1 block 7.08µM
Cc1ccc(O)c(N=Cc2cccs2)c1	KDM4E inh inconclusive
Brc1ccc(Nc2nc(-c3cccnc3)cs2)cc1	Sfp inh 45µM
Oc1csc(Cc2nc(-c3ccc(-c4ccccc4)cc3)cs2)n1	ALDH1A1 block inconclusive
CCOC(=O)c1c(NC(=O)CSc2ncnc3ccccc23)sc(C)c1C	Sfp inh inconclusive, ALDH1A1 block 14µM
CCOC(=O)CNC(=O)CSc1nnc(SCC(=O)NCC(=O)OCC)s1	Sfp inh inconclusive, ALDH1A1 block 0.25µM
Oc1csc(Cc2nc(-c3ccccc3F)cs2)n1	ALDH1A1 block 17.8µM
C/C(=N\NS(=O)(=O)c1c(C)cc(C)cc1C)c1ccncc1	none (no result: GoLoco inh red, KDM4E inh, NPSR antagonist, Coupling enz, ALDH1A1 block)
C/C(=N\NC(=O)c1cc2ccccc2cc1O)c1ccccn1	none (no result: GoLoco inh red, KDM4E inh, NPSR antagonist, Coupling enz, ALDH1A1 block)
CCOC(=O)c1sc(=S)n(CC)c1NC(=O)c1ccccc1	none (no result: ALDH1A1 block)
COc1ccc(CNC(=O)c2ccc3c(=O)n(CCCN4CCCC4=O)c(=S)[nH]c3c2)cc1	ALDH1A1 block 28µM
COc1ccc(NC(=O)c2cccnc2)cc1	none (no result: GoLoco inh red, KDM4E inh, NPSR antagonist, ALDH1A1 block)
O=C1Nc2ccccc2/C1=C\c1cccn1-c1ccc(OC(F)(F)F)cc1	NPSR antagonist inconclusive

Bioassay records: PubChem, National Center for Advancing Translational Sciences (NCATS)
